Assay results from the supplement of paper PMC13380429.
Unmarked numbers belong to inactive results.

Test system: Vero E6 infected with SARS-CoV-2
Experiment: inhibition of SARS-CoV-2 cytopathic effect; higher = more antiviral protection, active = above 15
Settings: 48 h

Compound	inhibition of SARS-CoV-2 cytopathic effect (1 nM)	inhibition of SARS-CoV-2 cytopathic effect (8.33 nM)	inhibition of SARS-CoV-2 cytopathic effect (100 nM)	inhibition of SARS-CoV-2 cytopathic effect (833.33 nM)	inhibition of SARS-CoV-2 cytopathic effect (10000 nM)
O=c1c(-c2ccc(O)cc2)coc2c([C@@H]3O[C@H](CO)[C@@H](O)[C@H](O)[C@H]3O)c(O)ccc12 [puerarin]	-2.73%	-3.08%	-2.16%	2.34%	-0.84%
C[S+]([O-])CCCCN=C=S (stereo not given) [sulforaphane]	-7.22%	-6.04%	-3.89%	-3.35%	35.2% (active)
FCc1ccc(OCCOc2ccc(Cl)cc2Cl)c(Cl)n1	2.16%	2.42%	2.11%	1.12%	1.65%
CN(C)C/C=C/C(=O)Nc1ccc(C(=O)Nc2cccc(Nc3ncc(Cl)c(-c4c[nH]c5ccccc45)n3)c2)cc1	-0.79%	-1.41%	-1.48%	-2.92%	-8.5%
Cn1cnc2c1c(=O)[nH]c(=O)n2C [theobromine]	-1.8%	1.86%	1.32%	1.3%	-1.36%
CC(c1cc2ccccc2s1)N(O)C(N)=O (stereo not given) [zileuton]	-2.05%	-0.81%	1.43%	-1.9%	-1.8%
COc1ccc(C(=O)NCc2ccc(OCCN(C)C)cc2)cc1OC [itopride]	0.25%	-0.19%	1.77%	-0.42%	0.72%
O[C@@H](Cc1ccncc1)C(Cl)(Cl)Cl	0.9%	1.38%	3.16%	0.72%	0.84%
Cc1nc2ccccn2c(=O)c1CCN1CCC(C(=O)c2ccc(F)cc2)CC1 [pirenperone]	1.65%	1.73%	-0.8%	1.4%	0.69%
C[C@H](NC(=O)C(C)(C)Oc1ccc(C(F)(F)F)cn1)[C@@H](Cc1ccc(Cl)cc1)c1cccc(C#N)c1 [taranabant]	-0.8%	0.33%	-2.11%	1.39%	-5.97%
CC(C)NC(=O)N1CC[C@H](NC2=Nc3cc(F)ccc3N(CC(F)F)c3ccc(Cl)cc32)C1	2.37%	0.15%	3.33%	8.12%	-0.57%
C[C@@H]1C(=O)O[C@H]2C[C@@]34[C@H]5C[C@@H](C(C)(C)C)[C@]36[C@@H](OC(=O)[C@@H]6O)O[C@@]4(C(=O)O5)[C@]21O [Ginkgolide A]	3.54%	2.25%	2.7%	1.3%	-1.89%
O=C(NO)c1ccc2[nH]c(=O)c(CCCc3ccccc3)nc2c1	1.82%	3.66%	0.97%	1.93%	-2.66%
CC[C@H](CO)Nc1nc(NCc2ccccc2)c2ncn(C(C)C)c2n1 [roscovitine]	1.02%	2.46%	-0.4%	-1.46%	-0.57%
Nc1ccc(S(=O)(=O)Nc2ccccn2)cc1 [sulfapyridine]	-1.16%	0.08%	0.38%	-1.04%	-4.35%
CCc1cccc2c3c([nH]c12)C(CC)(CC(=O)O)OCC3 (stereo not given) [etodolac]	-3.24%	-2.14%	-2.22%	-1.67%	-0.69%
CSc1ccc(C(=O)N[C@@H]2CCCC[C@@H]2NC(=O)CNC(=O)c2cc(C(F)(F)F)ccc2NC(=O)NC(C)C)cc1	4.3%	-0.79%	0.52%	0.24%	0.79%
C[C@H](N/C(=N/C#N)Nc1cccc2ncccc12)c1ccccc1	-1.75%	-2.48%	-3.44%	1.32%	1.97%
O=P1(N(CCCl)CCCl)NCCCO1 (stereo not given) [cyclophosphamide]	-3.03%	0.27%	-0.35%	-1.65%	0.46%
